# D1 agonist – agonists of human D1 dopamine receptor; P21728; HEK293 T-REx D1 cells, calcium flux, agonist mode; activation, % at 2 µM; 360,000 tested, 1% active; in the data active = activation above about 30%; also: 0% is about no effect
# Target sequence (P21728 whole entry, looked up): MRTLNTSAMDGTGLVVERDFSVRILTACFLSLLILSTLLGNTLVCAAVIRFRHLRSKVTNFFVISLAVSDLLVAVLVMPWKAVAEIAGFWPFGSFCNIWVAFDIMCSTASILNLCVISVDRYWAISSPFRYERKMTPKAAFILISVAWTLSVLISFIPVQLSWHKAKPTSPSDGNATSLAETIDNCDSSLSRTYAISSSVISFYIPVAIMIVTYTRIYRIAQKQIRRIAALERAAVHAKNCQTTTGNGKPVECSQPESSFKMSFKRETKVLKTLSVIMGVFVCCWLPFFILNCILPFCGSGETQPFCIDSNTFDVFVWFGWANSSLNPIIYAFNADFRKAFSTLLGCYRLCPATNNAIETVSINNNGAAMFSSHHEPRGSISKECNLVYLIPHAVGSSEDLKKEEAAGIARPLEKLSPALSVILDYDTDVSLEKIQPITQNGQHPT
#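 Tetracycline-induced HEK293 TREx D1 cells, force-coupled to calcium signalling, were dye-loaded with a no-wash calcium kit. Compound was pin-added after a 10 s baseline. Fluorescence was read kinetically at 1 cycle/s for 180 s, with calcium rises flagged as agonism.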
# DRD3 agonist – activates the human D3 dopamine receptor. P35462. D3R DiscoveRx beta-arrestin cells, luminescence, 90 min. max activation, %. 410,000 tested, 0.58% active. AID 652048; in the data active = max activation above about 30%; also: 0% is about no effect
#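 Agonist-mode cell screen: cells plated at 1500/well and incubated overnight at 37 °C, then exposed to library compounds for 90 min at 37 °C. Detection reagent was added for 30–60 min at room temperature, and luminescence was read.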
# D1 antag – blocks dopamine activation of the human D1 receptor. HEK293 TREx D1 cells, calcium flux, dopamine EC80; stronger effect = lower value. activity change, negative = inhibition, % at 10 µM. P21728. 360,000 tested, 3.2% active; in the data active = activity change below about -30%; also: % is scaled to controls: 0 for no effect and ±100 for the full control effect
#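 Tetracycline-induced HEK293 Trex D1 cells, force-coupled to calcium, dye-loaded; compounds added and read 180 s, then EC80 dopamine added and calcium flux tracked kinetically another 180 s.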
# D1 potentiator – enhances dopamine response at the human D1 receptor. HEK293 TREx D1 cells, calcium flux, dopamine EC20 potentiation. potentiation, % at 10 µM. 360,000 tested, 0.036% active. AID 504651; in the data active = potentiation above about 30%; also: 0% is about no effect
# DRD3 antagonist – blocks the human D3 dopamine receptor. 360,000 tested, 2.5% active. P35462. max response, negative = inhibition, %. D3R cells, DiscoveRx beta-arrestin luminescence, antagonist mode; stronger effect = lower value; in the data active = max response below about -50%; also: % is scaled to controls: 0 for no effect and ±100 for the full control effect
#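 Cells expressing the human receptor were seeded at 1500 cells/well, incubated overnight at 37 degrees C in 5% CO2, then exposed to library compounds with dopamine controls for 90 minutes at 37 degrees C before luminescent detection.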
# * marks the source's active call; other numbers are inactive results; ? = inconclusive; . = no result given; ! = a repeat was not active. Hits are enriched below; roughly 6% of the tested compounds scored in any of these assays.
SMILES,D1 agonist,DRD3 agonist,D1 antag,D1 potentiator,DRD3 antagonist
CCOc1cc(/C=C2\CCCC(C(=O)C(F)(F)F)=C2O)ccc1O,8,-25,-26,-8,-52*
CCC1(c2ccc(F)cc2)NC(=O)N(CC(=O)N2c3ccccc3NC(=O)CC2C)C1=O (centres undefined),0,-5,13,1,-11
CCC1CCCCN1CCCNC(=O)c1cn(CC)c2ccc(S(=O)(=O)N(C)C3CCCCC3)cc2c1=O (centres undefined),0,-9,-38*!,-4,-21
O=C(NCCc1cccc(Cl)c1)c1cccc([N+](=O)[O-])c1,4,-2,-42*,-4,-12
CCCCSCCCNC(=O)CN1C(=O)COc2ccc(S(=O)(=O)N3CCCC3)cc21,6,3,-4,-3,.
COc1cc(NC(=O)C2CCN(S(=O)(=O)c3ccc4c(c3)CCCC(=O)N4)CC2)cc(OC)c1,0,8,-12,0,.
COc1ccc(C2=Nc3ccc(OC(F)(F)F)cc3NC(c3cccnc3)=N2)cc1,-1,36*,3,-1,.
O=C(NCc1ccc(Cl)cc1)C1CCN(S(=O)(=O)c2ccc3c(c2)CCCN3C(=O)C2CCC2)CC1,5,0,-6,-5,.
COc1ccc2c(c1)c1c(c(=O)n(-c3ccc(F)c(Cl)c3)c(=O)n1Cc1ccccc1C)n2C,0,5,7,0,.
COc1ccc(-c2nc(SCC(=O)NC(C)CCc3ccccc3)n[nH]2)cc1 (centres undefined),5,15,-33*,-2,.
Cc1ccc(Cl)cc1NC(=O)C(NS(=O)(=O)c1cccc2nsnc12)c1ccccc1 (centres undefined),-1,-6,13,4,.
CC(O)CNC(=O)C(=O)Nc1c2c(nn1-c1ccc(Cl)cc1)CSC2 (centres undefined),-3,-1,.,0,.
COc1ccc(-c2nc(CN3CCC(C(=O)NCc4ccc(C)cc4)CC3)c(C)o2)cc1OC,0,0,-31*,-6,.
O=C1C2CC3CC1CC(O)(C3)C2,.,4,.,.,.
CCOC(=O)/C(=N/Nc1ccccc1)N1CCCc2ccccc21,10,2,-2,-4,-18
COc1ccc(CCNC(=O)Cn2c(=O)c3cccn3c3ccccc32)cc1OC,7,0,4,-5,.
CCN1CCN(CCOCCOc2ccccc2)CC1,4,-13,-5,-2,-13
COc1cc(C(=O)NCC(c2ccc3c(c2)OCO3)N2CCOCC2)cc(OC)c1OC (centres undefined),1,-17,1,-1,.
COC(=O)c1sc(C(C)(C)C)cc1CS(=O)(=O)c1ccc(Cl)cc1,2,-6,-40*,-5,18
CN1CCc2c(sc3nc(SCC(=O)NCc4ccco4)n(-c4ccccc4)c(=O)c23)C1,3,0,-33*,-8,1
Cc1ccnc2nc(C(=O)NC3CCCc4ccccc43)nn12 (centres undefined),3,-4,-52*,-1,-15
CC(C)=CCC12Oc3cc(O)ccc3C1(O)Oc1cc(O)c([C@H]3C=C(C)CC(c4ccc(O)cc4O)[C@H]3C(=O)c3ccc(O)cc3O)c(O)c1C2=O (some centres undefined),.,-44,.,.,-52*
COc1ccc(OC)c(NC(=O)C(C)n2c(=O)c(-c3ccccc3NC(C)=O)nc3ccccc32)c1 (centres undefined),-2,-12,3,3,.
CC(CCc1ccc(O)cc1)NCC(O)c1ccc(O)cc1 (centres undefined),.,59*,.,.,.
O=S(=O)(NCCS(=O)(=O)N1CCN(c2ccccc2F)CC1)c1ccc(Cl)cc1,3,-12,-15,-2,.
SMILES,D1 agonist,DRD3 agonist,D1 antag,D1 potentiator,DRD3 antagonist
Cn1c(NCc2cccc(Br)c2)nc2ccccc21,5,-13,8,-1,-58*
Cn1c(=O)c(=O)n(C)c2cc(N3CCCC3)c(NC(=O)c3ccc(C(C)(C)C)cc3)cc21,2,1,10,-2,.
CN(C)S(=O)(=O)c1ccc(Cl)c(NC(=O)CSc2nnnn2-c2ccc(O)cc2)c1,15,2,-32*,4,3
COc1ccc(CCC(=O)Nc2cccc(S(=O)(=O)N3CCCCCC3)c2)cc1OC,10,1,-31*,-4,-11
Cc1cccc(-c2nc3c4ccccc4nc(NCc4ccc(Cl)cc4)n3n2)c1,2,-17,-2,-5,.
O=C(O[C@H]1CN2CCC1CC2)N1CCc2ccccc2[C@@H]1c1ccccc1,.,-5,.,.,.
COC(=O)c1cc(C)nc2c1c(=O)nc(SCc1ccccc1F)n2C1CC1,0,-9,-1,-1,.
Cc1ccccc1N(C)S(=O)(=O)c1ccc2[nH]cc(C(=O)NCC3CCCO3)c(=O)c2c1 (centres undefined),2,9,-2,3,-69*
CCCN1C(=O)/C(=C/c2ccc(N3CCCC3)c(C)c2)NC1=S,.,1,.,.,?
O=C(NC1CC2CCC(C1)N2Cc1ccccc1)c1ccccc1Br (centres undefined),2,-19,25,-10,-79*
Cc1cc(OCC(=O)OCC(=O)NC2CCCC2)ccc1Cl,9,1,-36*,-5,6
CC1CCN(CCCNC(=O)COc2cc(=O)n(C)c3ccccc23)CC1,2,-7,20,-2,-75*
COc1ccc(CC(=O)NCCN2CCOCC2)cc1,7,-1,4,1,10
Cc1ccc(Cl)cc1NC(c1ccc(F)cc1)c1nnc(-c2ccccc2)o1 (centres undefined),-1,-3,12,-2,.
Cc1ccc(C(=O)N(Cc2ccc(N(C)C)cc2)CC2CCCO2)cc1 (centres undefined),-2,12,-15,1,.
Cc1cccc(C(=O)N/N=C/c2ccncc2)c1,0,-1,-37*,-8,-27
Cc1ccc(S(=O)(=O)Nc2cc3c(cc2C)n(C)c(=O)c(=O)n3C)c(C)c1,1,-4,-95*,-7,.
CCCC(=O)N(c1ccc2oc(C)c(C(C)=O)c2c1)S(=O)(=O)c1ccc(C)c([N+](=O)[O-])c1,3,-1,-27,-9,9
CN(Cc1ccccc1)c1ccc2cc(S(=O)(=O)N3CCCCC3)ccc2n1,2,-3,4,-5,.
COc1ccc(N(CC(=O)NC(C)(C)C)C(=O)CCC(=O)Nc2nccs2)c(OC)c1,-1,-2,-31*,-6,1
COc1ccc(CCNC(=S)Nc2cccc3ccccc23)cc1,5,-1,-6,-2,13

# From PubChem
